Results as given in PubChem BioAssay (EPA / NIEHS).
Several values for one entry are separate records, joined by “and”; a condition that tells them apart may be missing. Identical values can stand only once. Where a structure was tested more than once in an assay, its records may differ in their call. Activity calls are given as the source filed them. The calls were made as follows: active = hit-call score of the fitted dose curve at least 0.9, where 1 is the maximum; inactive = score below 0.9.

Tests used:
[1] = biological target: Transcription factor E2F1 (Homo sapiens) (UniProt Q01094); assay: ATG_E2F_CIS: Attagene CIS-FACTORIAL HepG2 Assay for human E2F Transcription Factor 1 (AID 2282935); conditions: HepG2 Attagene cis-reporter, E2F reporter RNA transcripts; actives raise or lower the signal
Sequence of Transcription factor E2F1 (Homo sapiens) (Q01094 whole entry, looked up): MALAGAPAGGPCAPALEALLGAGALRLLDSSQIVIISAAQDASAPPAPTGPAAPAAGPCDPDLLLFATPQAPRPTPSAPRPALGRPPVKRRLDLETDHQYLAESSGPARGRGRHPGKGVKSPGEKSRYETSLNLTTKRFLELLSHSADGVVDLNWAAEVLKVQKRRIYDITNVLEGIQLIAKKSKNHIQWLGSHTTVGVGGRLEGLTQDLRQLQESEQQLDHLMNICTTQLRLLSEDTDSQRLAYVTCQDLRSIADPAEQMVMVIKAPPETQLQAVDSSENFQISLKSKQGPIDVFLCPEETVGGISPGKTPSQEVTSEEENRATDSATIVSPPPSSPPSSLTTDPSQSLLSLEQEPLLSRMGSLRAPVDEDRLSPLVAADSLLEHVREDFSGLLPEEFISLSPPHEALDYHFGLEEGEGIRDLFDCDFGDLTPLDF
Method in brief: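 In this cis-factorial format, endogenous factor activity drives transfected reporters in HepG2; transcripts collected at 24 h are quantified by fluorescence after RT-PCR and capillary separation.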

[2] = ATG_E_Box_CIS: Attagene CIS-FACTORIAL HepG2 Assay for human Enhancer Box (E-box) (AID 2282936); conditions: HepG2 E-box cis-reporter transcription, actives raise or lower the signal
Method in brief: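 Measured 24 h post-dosing in HepG2 cells transfected with multiple cis-regulated reporter units, signal being reporter mRNA induction detected by fluorescent RT-PCR with capillary electrophoresis; gain or loss fitted against DMSO.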

[3] = ATG_M_61_CIS: Attagene CIS-FACTORIAL HepG2 Assay for M61 Transcription Factor (Internal Marker) (AID 2282937); conditions: HepG2 Attagene CIS-FACTORIAL M61 internal marker reporter; actives raise or lower the signal
Method in brief: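 HepG2 cells transiently transfected with multiplexed cis-promoter reporter units reporting endogenous transcription factor activity, measured 24 h after dosing. Reporter mRNA quantified by RT-PCR and capillary electrophoresis; bidirectional fit against DMSO baseline.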

[4] = ATG_EGR_CIS: Attagene CIS-FACTORIAL HepG2 Assay for human Early Growth Response 1 (EGR1) (AID 2282938); conditions: HepG2 Attagene CIS-FACTORIAL EGR reporter mRNA; actives raise or lower the signal
Method in brief: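 HepG2 cells transiently transfected with cis-element-driven multiplexed reporter units, dosed for 24 h. EGR1-element reporter mRNA quantified by RT-PCR, 6-FAM labelling, HpaI digestion and capillary electrophoresis; bidirectional fit versus DMSO.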

[5] = ATG_M_19_CIS: Attagene CIS-FACTORIAL HepG2 Assay for M19 Transcription Factor (Internal Marker) (AID 2282939); conditions: HepG2 Attagene CIS-FACTORIAL M19 internal marker reporter; actives raise or lower the signal
Method in brief: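 Signals come from fluorescence of labelled reporter-specific PCR fragments resolved by capillary electrophoresis, following 24 h treatment of HepG2 cells transfected with cis-promoter reporter units; activity was fitted in both directions relative to DMSO.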

[6] = ATG_ERE_CIS: Attagene CIS-FACTORIAL HepG2 Assay for Estrogen Response Element (ERE) (AID 2282940); conditions: HepG2 ERE cis-reporter, Attagene RNA transcript; actives raise or lower the signal
Method in brief: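 Fluorescence of capillary-separated, FAM-labelled reporter cDNA fragments indicates reporter mRNA levels in HepG2 cells exposed to chemicals for 24 h. Transient transfection with cis-regulated units; data fitted in both directions against DMSO.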

[7] = ATG_Ets_CIS: Attagene CIS-FACTORIAL HepG2 Assay for human Erythroblast Transformation Specific (ETS) (AID 2282941); conditions: HepG2 ETS cis-reporter transcription, actives raise or lower the signal
Method in brief: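 RT-PCR/capillary electrophoresis fluorescence read-out of reporter mRNA; HepG2 transient multi-reporter transfection; 24 h compound exposure; gain or loss of signal fitted bidirectionally relative to DMSO.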

[8] = biological target: Hepatocyte nuclear factor 3-beta (Homo sapiens) (UniProt Q9Y261); assay: ATG_FoxA2_CIS: Attagene CIS-FACTORIAL HepG2 Assay for human Forkhead box A2 (FOXA2) (AID 2282942); conditions: HepG2 cis-reporter transcription factor activity, 24 h; actives raise or lower the signal
Sequence of Hepatocyte nuclear factor 3-beta (Homo sapiens) (Q9Y261 whole entry, looked up): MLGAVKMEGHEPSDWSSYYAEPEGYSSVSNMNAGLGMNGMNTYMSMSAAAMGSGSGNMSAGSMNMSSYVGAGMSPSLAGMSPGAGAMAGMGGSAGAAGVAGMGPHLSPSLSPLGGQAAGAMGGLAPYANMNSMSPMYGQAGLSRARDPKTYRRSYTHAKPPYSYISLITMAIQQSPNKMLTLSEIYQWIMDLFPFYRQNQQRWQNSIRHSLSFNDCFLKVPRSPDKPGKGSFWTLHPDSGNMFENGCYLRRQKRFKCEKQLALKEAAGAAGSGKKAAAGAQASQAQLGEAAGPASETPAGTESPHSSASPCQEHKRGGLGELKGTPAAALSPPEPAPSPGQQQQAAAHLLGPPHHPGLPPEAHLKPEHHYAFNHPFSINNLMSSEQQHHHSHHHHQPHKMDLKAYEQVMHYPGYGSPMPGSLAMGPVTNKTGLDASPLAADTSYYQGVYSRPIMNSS
Method in brief: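 HepG2 transiently transfected with a multiplexed cis-promoter reporter library read endogenous FOXA2 activity. After 24 h compound exposure, reporter mRNA was quantified by RT-PCR, HpaI digestion and capillary electrophoresis. Bidirectional fit against DMSO.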

[9] = ATG_FoxO_CIS: Attagene CIS-FACTORIAL HepG2 Assay for human Forkhead box O (FoxO) (AID 2282943); conditions: HepG2 Attagene cis-reporter, FoxO element, mRNA; actives raise or lower the signal
Method in brief: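 HepG2 cells transiently transfected with cis-promoter-driven multiple reporter transcription units; 24 h after chemical dosing, reporter mRNA quantified by RT-PCR, fluorescent primer extension, HpaI digestion and capillary electrophoresis. Bidirectional fitting versus DMSO baseline.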

[10] = ATG_GATA_CIS: Attagene CIS-FACTORIAL HepG2 Assay for human GATA Binding Protein (AID 2282944); conditions: HepG2 GATA cis-element reporter, Attagene multiplex mRNA; actives raise or lower the signal
Method in brief: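 After transfecting HepG2 cells with multiple cis-regulated reporter units, chemicals are dosed for 24 h; isolated RNA undergoes RT-PCR and fluorescent labeling before capillary electrophoresis, with activity expressed against DMSO.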

[11] = ATG_GLI_CIS: Attagene CIS-FACTORIAL HepG2 Assay for human Zinc Finger Protein GLI1 (AID 2282945); conditions: HepG2, Attagene cis-factorial reporter mRNA, GLI element; actives raise or lower the signal
Method in brief: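 HepG2 cells transiently transfected with cis-promoter multiplexed reporter units report endogenous transcription factor activity. After 24 h chemical exposure, reporter mRNA was quantified by RT-PCR, 6-FAM labelling, HpaI digestion and capillary electrophoresis, with bidirectional fitting against DMSO.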

[12] = ATG_GRE_CIS: Attagene CIS-FACTORIAL HepG2 Assay for human Glucocorticoid Response Elements (GRE) (AID 2282947); conditions: HepG2 GRE cis-reporter, Attagene multiplex mRNA; actives raise or lower the signal
Method in brief: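 HepG2, transient cis-reporter transfection, 24 h. Reporter mRNA: RT-PCR then CE, fluorescence. Fit both directions vs DMSO.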

[13] = ATG_ISRE_CIS: Attagene CIS-FACTORIAL HepG2 Assay for human Interferon Regulatory Factor 1 (IRF1) binding to an Interferon-Stimulated Response Element (ISRE) (AID 2282948); conditions: HepG2 ISRE cis-reporter (Attagene), mRNA transcription readout; actives raise or lower the signal
Method in brief: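 Read-out: fluorescent RT-PCR products resolved by capillary electrophoresis, reporting endogenous transcription factor activity via ISRE-driven reporter mRNA in transfected HepG2 cells dosed for 24 h; gain or loss fitted relative to DMSO.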

[14] = ATG_M_32_CIS: Attagene CIS-FACTORIAL HepG2 Assay for M32 Transcription Factor (Internal Marker) (AID 2282949); conditions: HepG2 Attagene cis-factorial M32 reporter, mRNA; actives raise or lower the signal;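 also: background control marker of the multiplexed CIS panel rather than a real target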
Method in brief: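 Transient MRTU transfection of HepG2; 24 h compound treatment; TriZol RNA, oligo(dT) RT, reporter PCR, 6-FAM primer extension, HpaI cut, CE. Gain/loss of signal vs DMSO.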

[15] = ATG_M_06_CIS: Attagene CIS-FACTORIAL HepG2 Assay for M06 Transcription Factor (Internal Marker) (AID 2282950); conditions: HepG2 Attagene CIS-FACTORIAL M06 internal marker reporter; actives raise or lower the signal
Method in brief: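 HepG2 liver cells, 24 h exposure. Reporter transcripts from transfected cis-element constructs quantified by RT-PCR/capillary electrophoresis fluorescence. Bidirectional curve fit against DMSO.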

[16] = biological target: Hypoxia-inducible factor 1-alpha (Homo sapiens) (UniProt Q16665); assay: ATG_HIF1a_CIS: Attagene CIS-FACTORIAL HepG2 Assay for human Hypoxia Inducible Factor 1 (HIF1A) (AID 2282951); conditions: HepG2 Attagene cis-factorial HIF1a reporter transcription; actives raise or lower the signal
Sequence of Hypoxia-inducible factor 1-alpha (Homo sapiens) (Q16665 whole entry, looked up): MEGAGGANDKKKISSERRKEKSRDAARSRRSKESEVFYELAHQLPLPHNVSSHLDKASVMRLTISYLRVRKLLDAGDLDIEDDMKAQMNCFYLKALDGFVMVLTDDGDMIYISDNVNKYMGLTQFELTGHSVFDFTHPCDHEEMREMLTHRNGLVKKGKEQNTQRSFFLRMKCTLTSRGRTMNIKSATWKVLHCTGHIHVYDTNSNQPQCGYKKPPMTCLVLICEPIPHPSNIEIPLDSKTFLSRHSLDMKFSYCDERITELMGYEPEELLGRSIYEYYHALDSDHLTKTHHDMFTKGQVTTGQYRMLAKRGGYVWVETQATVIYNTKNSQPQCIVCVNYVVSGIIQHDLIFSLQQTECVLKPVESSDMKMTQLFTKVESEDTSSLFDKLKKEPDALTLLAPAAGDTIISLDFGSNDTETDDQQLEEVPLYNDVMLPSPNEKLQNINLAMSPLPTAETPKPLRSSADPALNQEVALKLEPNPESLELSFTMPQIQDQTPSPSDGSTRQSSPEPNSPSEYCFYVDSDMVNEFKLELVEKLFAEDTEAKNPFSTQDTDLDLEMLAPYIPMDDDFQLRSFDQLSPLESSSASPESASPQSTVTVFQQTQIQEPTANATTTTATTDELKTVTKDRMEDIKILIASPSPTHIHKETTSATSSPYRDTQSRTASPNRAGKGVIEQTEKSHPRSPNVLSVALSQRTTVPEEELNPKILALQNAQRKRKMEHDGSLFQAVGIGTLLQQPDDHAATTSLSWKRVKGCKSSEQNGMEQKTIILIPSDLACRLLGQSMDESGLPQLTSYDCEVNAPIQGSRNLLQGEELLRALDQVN
Method in brief: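 HepG2 cells transiently transfected with multiple cis-regulated reporter transcription units measure endogenous transcription factor activity. After 24 h exposure, reporter mRNA is quantified by RT-PCR with 6-FAM labelling, HpaI digestion and capillary electrophoresis. Bidirectional fitting against DMSO.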

[17] = biological target: Hepatocyte nuclear factor 6 (Homo sapiens) (UniProt Q9UBC0); assay: ATG_HNF6_CIS: Attagene CIS-FACTORIAL HepG2 Assay for human Hepatocyte Nuclear Factor 6 (HNF6) (AID 2282952); conditions: HepG2 Attagene cis-factorial HNF6 reporter transcription; actives raise or lower the signal
Sequence of Hepatocyte nuclear factor 6 (Homo sapiens) (Q9UBC0 whole entry, looked up, the tested form may be a part): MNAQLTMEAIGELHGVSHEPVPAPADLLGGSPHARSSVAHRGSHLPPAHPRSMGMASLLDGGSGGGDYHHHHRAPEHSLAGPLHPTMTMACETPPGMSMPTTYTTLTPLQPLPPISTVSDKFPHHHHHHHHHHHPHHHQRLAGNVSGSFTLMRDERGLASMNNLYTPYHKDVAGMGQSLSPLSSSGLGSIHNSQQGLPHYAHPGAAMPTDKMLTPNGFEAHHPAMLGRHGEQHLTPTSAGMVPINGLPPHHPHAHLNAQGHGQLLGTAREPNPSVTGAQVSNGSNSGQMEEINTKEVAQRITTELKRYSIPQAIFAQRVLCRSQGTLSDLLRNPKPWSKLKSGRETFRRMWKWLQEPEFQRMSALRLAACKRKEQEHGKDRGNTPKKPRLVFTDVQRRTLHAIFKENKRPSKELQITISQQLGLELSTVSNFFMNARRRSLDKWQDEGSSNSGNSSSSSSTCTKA
Method in brief: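 Readout: fluorescent reporter-transcript fragments resolved by capillary electrophoresis after RT-PCR, reflecting endogenous factor activity in transfected HepG2. Exposure 24 h. Gain or loss of signal fitted bidirectionally against DMSO.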

[18] = biological target: Heat shock factor protein 1 (Homo sapiens) (UniProt Q00613); assay: ATG_HSE_CIS: Attagene CIS-FACTORIAL HepG2 Assay for human Heat Shock Transcription Factor 1 (HSE) (AID 2282953); conditions: HepG2 HSE cis-reporter, Attagene RNA transcription; actives raise or lower the signal
Sequence of Heat shock factor protein 1 (Homo sapiens) (Q00613 whole entry, looked up, the tested form may be a part): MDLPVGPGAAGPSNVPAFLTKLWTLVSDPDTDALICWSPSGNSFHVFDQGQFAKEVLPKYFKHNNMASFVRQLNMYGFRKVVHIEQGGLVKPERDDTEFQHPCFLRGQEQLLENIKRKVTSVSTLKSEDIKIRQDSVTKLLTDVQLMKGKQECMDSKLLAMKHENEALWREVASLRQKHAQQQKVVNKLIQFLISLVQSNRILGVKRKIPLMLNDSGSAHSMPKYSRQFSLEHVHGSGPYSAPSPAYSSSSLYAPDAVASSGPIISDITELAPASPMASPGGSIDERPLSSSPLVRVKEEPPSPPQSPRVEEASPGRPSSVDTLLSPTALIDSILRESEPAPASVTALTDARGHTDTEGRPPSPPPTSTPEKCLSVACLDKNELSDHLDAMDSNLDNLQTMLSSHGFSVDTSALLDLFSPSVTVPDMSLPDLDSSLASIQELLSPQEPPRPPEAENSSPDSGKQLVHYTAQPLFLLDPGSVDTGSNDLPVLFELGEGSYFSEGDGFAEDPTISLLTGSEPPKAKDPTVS
Method in brief: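 Endogenous transcription factor activity captured via cis-promoter reporter units transfected into HepG2; treatment lasted 24 h. Fluorescence intensity of reporter fragments analysed with bidirectional curve fitting, DMSO baseline.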

[19] = ATG_MRE_CIS: Attagene CIS-FACTORIAL HepG2 Assay for human Metal Responsive Element (MRE) (AID 2282954); conditions: HepG2 MRE cis-reporter transcription, Attagene multiplex; actives raise or lower the signal
Method in brief: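 Readout: capillary electrophoresis of 6-FAM-labelled, HpaI-digested RT-PCR reporter products. System: HepG2 cells carrying transient multiplexed cis reporters, dosed 24 h. Analysis: bidirectional fit, DMSO baseline.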

[20] = biological target: Bile acid receptor (Homo sapiens) (UniProt Q96RI1); assay: ATG_IR1_CIS: Attagene CIS-FACTORIAL HepG2 Assay for human Nuclear Receptor Subfamily 1 Group H Member 4 (NR1H4), IR1 submotif (AID 2282946); conditions: IR1 reporter transcription, actives raise or lower the signal
Sequence of Bile acid receptor (Homo sapiens) (Q96RI1 whole entry, looked up): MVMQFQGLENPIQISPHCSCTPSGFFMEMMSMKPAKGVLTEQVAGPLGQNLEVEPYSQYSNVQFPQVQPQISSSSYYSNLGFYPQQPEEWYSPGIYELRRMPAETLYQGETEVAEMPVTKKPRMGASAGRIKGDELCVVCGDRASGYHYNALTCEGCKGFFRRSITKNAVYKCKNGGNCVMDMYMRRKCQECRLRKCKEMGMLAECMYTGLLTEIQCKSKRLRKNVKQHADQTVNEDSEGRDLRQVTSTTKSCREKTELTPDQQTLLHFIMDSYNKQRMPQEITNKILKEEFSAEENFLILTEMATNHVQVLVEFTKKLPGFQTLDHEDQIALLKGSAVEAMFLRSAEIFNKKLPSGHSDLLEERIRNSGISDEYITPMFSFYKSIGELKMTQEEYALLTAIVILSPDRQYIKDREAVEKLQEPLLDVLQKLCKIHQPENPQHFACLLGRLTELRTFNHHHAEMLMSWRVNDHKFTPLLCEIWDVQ
Method in brief: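 Readout: reporter transcript levels by RT-PCR with fluorescent capillary electrophoresis, from HepG2 cells transiently transfected with multiplexed cis-regulated reporters and dosed 24 h. Gain- or loss-of-signal fitted versus DMSO negative control.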

Measured: AC50

CCOC(=O)COc1cc(-n2ncc(C(F)(F)F)c(C)c2=O)c(F)cc1Cl
not listed: [20]
inactive: all other assays above

C=CCOC(Cn1ccnc1)c1ccc(Cl)cc1Cl (stereo not given)
active: [4] 30.9 µM | [16] 17.4 µM | [18] 84.4 µM | [19] 24.5 µM
not listed: [6] | [20]
inactive: all other assays above

CSC(=O)c1cccc2nnsc12
not listed: [20]
inactive: all other assays above

N[C@@H](Cc1cc(I)c(Oc2ccc(O)c(I)c2)c(I)c1)C(=O)O
inactive: [1] | [2] | [3] | [4] | [5] | [7] | [8] | [9] | [10] | [11] | [12] | [13] | [14] | [15] | [16] | [17] | [18] | [19]
active: [8] 1.32 µM | [16] 16.3 µM and 19.5 µM and 1.93 µM | [18] 107 µM and 160 µM | [19] 50.6 µM and 23.7 µM and 94 µM

CCSC(=O)N(CC(C)C)CC(C)C
not listed: [20]
inactive: all other assays above

CCCCCOC(=O)COc1cc(N2C(=O)C3=C(CCCC3)C2=O)c(F)cc1Cl
active: [2] 50 µM | [18] 87.6 µM
not listed: [20]
inactive: all other assays above

CCCN(CCC)C(=O)SCC
not listed: [20]
inactive: all other assays above

CCOC(=O)NCCOc1ccc(Oc2ccccc2)cc1
active: [4] 50 µM | [6] 12.6 µM | [20] 88.9 µM | [16] 86 µM | [18] 78.1 µM | [19] 66.2 µM
not listed: [12]
inactive: all other assays above

COc1c(Cl)ccc(Cl)c1C(=O)O
not listed: [12] | [20]
inactive: all other assays above

C[C@]12C[C@H](O)[C@H]3[C@@H](CCC4=CC(=O)CC[C@@]43C)[C@@H]1CC[C@@H]2C(=O)CO
active: [12] 26.6 µM | [16] 55.9 µM
inactive: [1] | [2] | [3] | [4] | [5] | [7] | [8] | [9] | [10] | [11] | [20] | [12] | [13] | [14] | [15] | [16] | [17] | [18] | [19]

COC(=O)c1ccccc1C(=O)O
not listed: [20]
inactive: all other assays above

CC1(C)C(C=C(Cl)Cl)C1C(=O)OCc1cccc(Oc2ccccc2)c1 (stereo not given)
active: [6] 21.3 µM
not listed: [20]
inactive: all other assays above

CCCCC(CC)CN1C(=O)C2C3C=CC(C3)C2C1=O (stereo not given)
active: [16] 50 µM | [19] 68.5 µM
not listed: [20]
inactive: all other assays above
